# The supplement of paper PMC10849652
# Targets with a hit are over-represented here; the source holds about 8,800 in all. About 0.5% of all pairs of compound and target were hits. Unmarked numbers belong to inactive results.
# Columns and labels:
# Experiment in all cases: log2 fold change, soluble protein after heating vs DMSO (PISA); higher = thermal stabilisation; K562 lysate, 10 uM; active = over 0.2 and 3.5 SD of the protein, either way, in both replicates (recomputed)
# [1] = compound: C=CC(=O)N1CCC[C@@H](n2nc(-c3ccc(Oc4ccccc4)cc3)c3c(N)ncnc32)C1 [ibrutinib]
# In short: (§1)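 Quantification was by TMTpro 16plex LC-MS/MS with equalised channel sums, applied to the supernatant after 21,000xg for 90 min. Samples were crude K562 extract at 1 mg/mL protein in PBS pH 7.4 with 1 mM MgCl2, treated with 10 μM compound for 30 min, heated for 3 min across 48°C-58°C, pooled and brought to 0.5% NP-40 at 4°C. Values are log-two fold changes in thermal stability relative to solvent controls, from duplicates.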
# [2] = compound: CC(=O)c1cnc2ccc(-c3cc(Cl)c(O)c(Cl)c3)nc2c1N[C@H]1CC[C@H](CN(C)C)CC1
# In short: as §1
# [3] = compound: CC(C)(C)Cn1c(N)nc2ccc(-c3[nH]c(C(C)(C)C)nc3-c3ccc(F)cc3)nc21 [ralimetinib]
# In short: as §1
# [4] = compound: CC(C)(O)CC(=O)NCCn1ccc2ncnc(Nc3ccc(Oc4cccc(C(F)(F)F)c4)c(Cl)c3)c21
# In short: as §1
# [5] = compound: CC(C)C1=C2N=C(C=C(N2N=C1)NCC3=CC=CC=C3)NCCCCCCN
# In short: as §1
# [6] = compound: CC1=C(C(CC(=O)N1)C2=CC=C(C=C2)C(F)(F)F)C(=O)NC3=C(C=C4C(=C3)C=NN4)F
# In short: as §1
# [7] = compound: CC1=C(C2=C(C=C1)C(=O)C3=CC=CC=C3N2CCCN)C
# In short: as §1
# [8] = compound: CC1=C(C=C(C=C1)NC(=O)C2=CC(=CC=C2)C(C)(C)C#N)NC3=CC4=C(C=C3)N=CN(C4=O)C
# In short: as §1
# [9] = compound: CC1=C(C=C(C=C1)NC(=O)C2=CC(=CC=C2)N(C)C)NC(=O)C3=CC=C(C=C3)O
# In short: as §1
# [10] = compound: CC1=CC=C(C=C1)SC2=C3C=C(SC3=CN=C2)C(=O)N
# In short: as §1
# Sequence of UniProt O14772 (O14772 whole entry, looked up): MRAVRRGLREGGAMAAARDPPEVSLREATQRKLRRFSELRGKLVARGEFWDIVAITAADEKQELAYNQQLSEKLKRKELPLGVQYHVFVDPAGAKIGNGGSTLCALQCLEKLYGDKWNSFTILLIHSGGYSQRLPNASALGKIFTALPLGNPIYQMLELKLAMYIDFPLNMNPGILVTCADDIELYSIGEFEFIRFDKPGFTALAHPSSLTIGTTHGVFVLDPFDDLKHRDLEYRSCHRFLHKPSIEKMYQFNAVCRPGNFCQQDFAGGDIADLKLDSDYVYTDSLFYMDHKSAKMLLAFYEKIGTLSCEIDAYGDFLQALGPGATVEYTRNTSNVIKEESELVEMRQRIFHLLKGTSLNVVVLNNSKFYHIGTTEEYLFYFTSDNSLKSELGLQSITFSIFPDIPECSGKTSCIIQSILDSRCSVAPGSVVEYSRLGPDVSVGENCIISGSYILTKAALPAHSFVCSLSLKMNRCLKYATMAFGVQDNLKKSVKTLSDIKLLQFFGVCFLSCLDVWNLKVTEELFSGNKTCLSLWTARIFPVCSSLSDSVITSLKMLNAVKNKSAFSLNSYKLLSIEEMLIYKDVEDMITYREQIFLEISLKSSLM
# Sequence of UniProt Q96A65 (Q96A65 whole entry, looked up): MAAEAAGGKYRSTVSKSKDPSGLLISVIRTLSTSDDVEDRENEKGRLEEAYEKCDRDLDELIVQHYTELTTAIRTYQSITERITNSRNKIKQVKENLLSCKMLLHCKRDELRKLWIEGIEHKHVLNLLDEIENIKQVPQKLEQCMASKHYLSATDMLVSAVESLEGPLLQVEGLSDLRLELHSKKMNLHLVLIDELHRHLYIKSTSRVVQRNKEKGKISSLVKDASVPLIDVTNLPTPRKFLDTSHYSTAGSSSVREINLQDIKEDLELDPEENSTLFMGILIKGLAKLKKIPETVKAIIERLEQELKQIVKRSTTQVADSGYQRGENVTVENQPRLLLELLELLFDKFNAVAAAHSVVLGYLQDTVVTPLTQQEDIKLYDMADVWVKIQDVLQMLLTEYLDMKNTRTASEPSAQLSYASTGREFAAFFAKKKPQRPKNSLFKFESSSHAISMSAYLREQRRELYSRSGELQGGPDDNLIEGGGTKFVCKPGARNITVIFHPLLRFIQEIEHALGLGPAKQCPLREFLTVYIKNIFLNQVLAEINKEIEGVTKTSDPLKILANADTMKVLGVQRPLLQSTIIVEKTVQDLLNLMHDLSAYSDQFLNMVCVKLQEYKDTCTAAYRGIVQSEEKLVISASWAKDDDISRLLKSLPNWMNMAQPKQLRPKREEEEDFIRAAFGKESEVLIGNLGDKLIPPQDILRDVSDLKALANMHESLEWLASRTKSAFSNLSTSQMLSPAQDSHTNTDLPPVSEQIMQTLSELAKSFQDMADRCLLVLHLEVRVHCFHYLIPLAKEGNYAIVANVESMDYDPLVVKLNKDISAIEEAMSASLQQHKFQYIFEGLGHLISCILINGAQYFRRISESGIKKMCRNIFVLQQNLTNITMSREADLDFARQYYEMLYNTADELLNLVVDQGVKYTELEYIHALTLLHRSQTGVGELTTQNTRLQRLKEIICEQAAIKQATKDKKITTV
# Sequence of UniProt P07814 (P07814 whole entry, looked up): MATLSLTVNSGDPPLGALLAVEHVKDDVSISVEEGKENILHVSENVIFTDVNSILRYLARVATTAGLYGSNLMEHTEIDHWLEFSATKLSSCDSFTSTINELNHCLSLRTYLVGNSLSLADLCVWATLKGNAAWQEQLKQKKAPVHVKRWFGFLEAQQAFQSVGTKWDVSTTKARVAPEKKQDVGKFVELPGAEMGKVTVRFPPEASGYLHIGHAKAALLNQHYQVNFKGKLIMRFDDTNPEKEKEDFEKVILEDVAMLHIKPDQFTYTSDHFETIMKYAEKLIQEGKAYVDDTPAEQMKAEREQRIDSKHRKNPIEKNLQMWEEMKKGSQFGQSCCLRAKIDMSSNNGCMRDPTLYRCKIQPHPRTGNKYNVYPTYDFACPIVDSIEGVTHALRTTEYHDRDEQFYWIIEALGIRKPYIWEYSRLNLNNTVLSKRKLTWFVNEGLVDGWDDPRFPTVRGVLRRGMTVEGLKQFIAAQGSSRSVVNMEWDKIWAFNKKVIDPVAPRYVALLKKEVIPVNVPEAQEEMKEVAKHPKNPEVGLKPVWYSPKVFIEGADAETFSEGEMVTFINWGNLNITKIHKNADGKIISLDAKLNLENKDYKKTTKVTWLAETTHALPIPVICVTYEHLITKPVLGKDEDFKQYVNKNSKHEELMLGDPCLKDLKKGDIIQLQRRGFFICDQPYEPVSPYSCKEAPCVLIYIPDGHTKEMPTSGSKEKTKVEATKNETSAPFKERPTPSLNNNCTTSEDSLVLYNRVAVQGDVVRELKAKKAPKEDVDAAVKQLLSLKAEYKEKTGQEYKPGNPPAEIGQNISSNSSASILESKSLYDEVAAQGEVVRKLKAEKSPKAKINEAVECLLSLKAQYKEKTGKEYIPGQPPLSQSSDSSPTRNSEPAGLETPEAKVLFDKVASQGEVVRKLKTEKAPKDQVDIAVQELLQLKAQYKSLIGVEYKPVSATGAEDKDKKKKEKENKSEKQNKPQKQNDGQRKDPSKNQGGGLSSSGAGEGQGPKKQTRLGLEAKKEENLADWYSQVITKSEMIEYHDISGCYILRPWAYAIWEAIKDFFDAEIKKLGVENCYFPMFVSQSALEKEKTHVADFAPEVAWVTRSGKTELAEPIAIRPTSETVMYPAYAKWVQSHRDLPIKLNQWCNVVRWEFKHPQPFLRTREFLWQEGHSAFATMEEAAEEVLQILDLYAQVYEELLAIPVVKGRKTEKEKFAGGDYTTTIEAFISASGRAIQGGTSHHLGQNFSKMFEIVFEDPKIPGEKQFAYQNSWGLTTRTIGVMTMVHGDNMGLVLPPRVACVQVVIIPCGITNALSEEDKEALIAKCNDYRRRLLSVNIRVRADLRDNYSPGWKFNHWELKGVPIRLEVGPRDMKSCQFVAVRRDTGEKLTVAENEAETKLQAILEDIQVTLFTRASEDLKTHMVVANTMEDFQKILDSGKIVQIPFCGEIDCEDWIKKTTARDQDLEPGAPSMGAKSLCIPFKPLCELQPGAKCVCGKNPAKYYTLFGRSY
# Sequence of UniProt Q8N6R0 (Q8N6R0 whole entry, looked up): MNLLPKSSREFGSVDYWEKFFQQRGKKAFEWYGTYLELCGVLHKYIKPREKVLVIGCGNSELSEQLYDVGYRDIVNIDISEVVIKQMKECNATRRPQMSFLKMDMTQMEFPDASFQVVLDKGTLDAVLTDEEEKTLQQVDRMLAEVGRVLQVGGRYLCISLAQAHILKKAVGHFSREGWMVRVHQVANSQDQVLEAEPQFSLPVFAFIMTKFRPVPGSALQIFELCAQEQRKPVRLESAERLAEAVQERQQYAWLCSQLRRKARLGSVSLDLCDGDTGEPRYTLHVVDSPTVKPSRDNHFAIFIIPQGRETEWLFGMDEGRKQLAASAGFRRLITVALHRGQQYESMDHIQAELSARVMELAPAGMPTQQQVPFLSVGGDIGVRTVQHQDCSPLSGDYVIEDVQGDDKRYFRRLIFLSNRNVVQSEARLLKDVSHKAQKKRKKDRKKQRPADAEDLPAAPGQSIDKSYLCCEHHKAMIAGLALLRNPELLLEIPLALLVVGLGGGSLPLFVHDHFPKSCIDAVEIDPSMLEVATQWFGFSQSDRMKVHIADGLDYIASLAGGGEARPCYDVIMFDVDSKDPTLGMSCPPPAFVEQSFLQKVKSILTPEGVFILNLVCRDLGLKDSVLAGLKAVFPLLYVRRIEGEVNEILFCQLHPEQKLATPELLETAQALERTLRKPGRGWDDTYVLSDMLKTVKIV
# Sequence of UniProt Q6IPR1 (Q6IPR1 whole entry, looked up): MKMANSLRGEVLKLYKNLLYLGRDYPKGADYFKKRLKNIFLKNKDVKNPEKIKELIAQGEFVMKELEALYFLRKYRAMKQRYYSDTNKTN
# Sequence of UniProt P09104 (P09104 whole entry, looked up): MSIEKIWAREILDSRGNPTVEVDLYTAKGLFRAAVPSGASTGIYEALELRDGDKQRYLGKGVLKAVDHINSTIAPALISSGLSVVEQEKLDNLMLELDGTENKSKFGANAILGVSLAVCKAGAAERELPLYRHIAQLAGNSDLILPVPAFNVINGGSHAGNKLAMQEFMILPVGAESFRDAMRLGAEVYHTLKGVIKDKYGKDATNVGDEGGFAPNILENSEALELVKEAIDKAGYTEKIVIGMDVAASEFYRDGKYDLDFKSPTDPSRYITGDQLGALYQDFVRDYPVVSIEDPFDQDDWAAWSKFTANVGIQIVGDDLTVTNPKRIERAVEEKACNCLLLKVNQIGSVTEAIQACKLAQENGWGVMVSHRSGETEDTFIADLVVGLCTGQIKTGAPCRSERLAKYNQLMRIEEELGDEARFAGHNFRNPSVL
# Sequence of UniProt Q8NFF5 (Q8NFF5 whole entry, looked up): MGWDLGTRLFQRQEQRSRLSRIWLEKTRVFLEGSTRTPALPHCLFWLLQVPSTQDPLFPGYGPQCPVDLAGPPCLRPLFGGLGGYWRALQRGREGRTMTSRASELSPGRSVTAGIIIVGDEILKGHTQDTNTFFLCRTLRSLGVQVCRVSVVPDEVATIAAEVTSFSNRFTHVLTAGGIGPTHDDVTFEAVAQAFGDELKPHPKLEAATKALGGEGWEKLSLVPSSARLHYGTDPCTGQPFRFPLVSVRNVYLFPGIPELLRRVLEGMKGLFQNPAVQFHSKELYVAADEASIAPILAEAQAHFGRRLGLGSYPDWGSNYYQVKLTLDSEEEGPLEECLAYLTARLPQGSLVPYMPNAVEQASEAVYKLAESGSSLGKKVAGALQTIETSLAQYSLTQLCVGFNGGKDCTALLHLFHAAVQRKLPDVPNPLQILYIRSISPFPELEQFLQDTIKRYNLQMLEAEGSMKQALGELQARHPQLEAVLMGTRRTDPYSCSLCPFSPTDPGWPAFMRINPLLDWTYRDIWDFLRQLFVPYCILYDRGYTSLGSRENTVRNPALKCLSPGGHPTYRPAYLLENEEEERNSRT
Target,log2 fold change [1],log2 fold change [2],log2 fold change [3],log2 fold change [4],log2 fold change [5],log2 fold change [6],log2 fold change [7],log2 fold change [8],log2 fold change [9],log2 fold change [10]
EEF1AKNMT (UniProt Q8N6R0),-0.016,0.017,0.096,0.023,0.017,-0.003,-0.024,0.002,-0.021,0.002
ECH1 (UniProt Q13011),-0.035,-0.02,0.064,-0.036,-0.033,0.04,-0.02,-0.017,-0.018,0.013
FAU (UniProt E9PR30),-0.018,0.012,-0.01,-0.018,-0.122,-0.034,-0.015,0.029,-0.003,0.027
GATAD2A isoform 3 (UniProt Q86YP4),0.017,0.008,0.023,0.01,0.012,-0.004,0.005,0.01,0.016,-0.005
"EED, A0A5F9ZI63",-0.026,-0.018,0.008,-0.039,-0.004,0.036,-0.003,-0.016,0.042,-0.008
EIF2B3 (UniProt Q9NR50),0.007,0.02,0.011,0.005,0.004,-0.004,-0.007,0.043,0.021,-0.004
FXR1 (UniProt P51114),0.023,-0.011,-0.017,0.032,0.002,0.014,-0.006,-0.01,0.02,0.016
GART (UniProt P22102),0.007,0.009,0.01,0.036,0.013,-0.014,0.009,-0.027,-0.006,0.021
FPGT (UniProt O14772),-0.016,-0.033,0.005,0.011,0.014,0.009,0.029,0.02,0.003,-0.033
EXOC4 (UniProt Q96A65),-0.004,-0.011,0.014,-0.031,-0.003,-0.013,0.022,-0.031,0.02,0.002
ESPL1 (UniProt Q14674),-0.076,-0.335,0.002,0.01,0.04,-0.005,-0.036,-0.04,0.076,-0.371 (active)
EMC7 (UniProt Q9NPA0),-0.033,-0.001,0.008,-0.003,0.013,-0.012,0.024,0.015,-0.006,-0.032
FBXO9 (UniProt Q9UK97),0.006,-0.014,-0.046,0.077,-0.09,0.009,0.019,0.017,0.047,0.026
GCN1 (UniProt Q92616),0.016,0.008,0.064,0.028,-0.031,-0.016,-0.01,0.008,0.075,0.026
FBXO22 (UniProt Q8NEZ5),-0.03,0.017,0.003,-0.06,-0.078,-0.026,-0.006,0.016,0,-0.014
FANCI (UniProt Q9NVI1),-0.024,0.022,0.02,-0.024,-0.038,-0.021,0.026,0.002,0.033,0.014
EBP (UniProt Q15125),-0.023,0.002,0.004,-0.022,0.02,0.01,-0.025,-0.016,-0.152,0.005
FLAD1 (UniProt Q8NFF5),-0.011,0.002,0.016,-0.014,-0.072,-0.004,-0.026,0.002,0.011,0.015
FANCD2 isoform 1 (UniProt Q9BXW9),0.01,-0.009,0,-0.066,0.048,-0.02,-0.068,0.071,0.011,-0.008
FARSA (UniProt Q9Y285),-0.006,-0.02,0.048,0.025,0.06,-0.014,-0.063,0.055,0,0.006
FIGNL1 (UniProt Q6PIW4),0,0.063,0.04,0.022,-0.006,-0.067,0.008,-0.002,0.02,0.037
EXOC5 (UniProt O00471),-0.015,0.012,0.04,-0.003,-0.016,0.008,0.003,-0.024,0.041,-0.013
FOXK1 (UniProt P85037),0.033,0.005,0.082,0.063,-0.011,0.018,0.007,-0.025,-0.001,0.011
FAM120B (UniProt Q96EK7),0.023,-0.003,0.035,-0.013,0.031,-0.028,0.002,0.008,0.041,0.012
ETFRF1 (UniProt Q6IPR1),0.062,0.028,-0.005,-0.044,-0.006,0.049,-0.018,-0.071,0.136,-0.02
ENO2 (UniProt P09104),-0.008,-0.014,0.031,-0.051,-0.007,-0.013,-0.029,0.035,0.032,0.011
DYRK1A (UniProt Q13627),-0.019,0.264 (active),-0.003,0.011,0.01,0.007,0.005,-0.007,-0.024,0.034
EPRS (UniProt P07814),-0.018,0.002,0.01,0.026,0.02,-0.014,0.02,-0.004,0.046,0.019
FNBP1L (UniProt Q5T0N5),0.034,-0.006,0.055,-0.082,-0.003,0,0.066,-0.007,0.035,0.034
FTSJ1 (UniProt Q9UET6),0.004,-0.006,-0.03,0.094,-0.054,0.011,0.069,-0.024,0.062,0.03
